Bioassay records as filed in PubChem BioAssay.
The full list was thinned out, with hits kept by preference.
HT1080 IDH1KD tx = kills HT-1080 cells with IDH1 knockdown; HT-1080 IDH1 knockdown viability, ATP luminescence, 48 h; Potency, µM (series often up to 46.1 µM), usual class: cytotoxic; 360,000 tested, 2% active; AID 686971
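% activity derives from luminescence (CellTiter-Glo), normalised to DMSO and no-cell wells. HT-1080-IDH1KD cells, 750/well, had 48 h compound exposure at 37 °C.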
ALOX12 inh = ALOX12 (human) lipoxygenase inhibition; P18054; purified 12hLO, xylenol orange hydroperoxide absorbance; Potency, µM (highest dose often 108 µM), usual class: inhibitors; 580,000 tested, 1.1% active; AID 1671190
Target sequence (P18054 whole entry, looked up): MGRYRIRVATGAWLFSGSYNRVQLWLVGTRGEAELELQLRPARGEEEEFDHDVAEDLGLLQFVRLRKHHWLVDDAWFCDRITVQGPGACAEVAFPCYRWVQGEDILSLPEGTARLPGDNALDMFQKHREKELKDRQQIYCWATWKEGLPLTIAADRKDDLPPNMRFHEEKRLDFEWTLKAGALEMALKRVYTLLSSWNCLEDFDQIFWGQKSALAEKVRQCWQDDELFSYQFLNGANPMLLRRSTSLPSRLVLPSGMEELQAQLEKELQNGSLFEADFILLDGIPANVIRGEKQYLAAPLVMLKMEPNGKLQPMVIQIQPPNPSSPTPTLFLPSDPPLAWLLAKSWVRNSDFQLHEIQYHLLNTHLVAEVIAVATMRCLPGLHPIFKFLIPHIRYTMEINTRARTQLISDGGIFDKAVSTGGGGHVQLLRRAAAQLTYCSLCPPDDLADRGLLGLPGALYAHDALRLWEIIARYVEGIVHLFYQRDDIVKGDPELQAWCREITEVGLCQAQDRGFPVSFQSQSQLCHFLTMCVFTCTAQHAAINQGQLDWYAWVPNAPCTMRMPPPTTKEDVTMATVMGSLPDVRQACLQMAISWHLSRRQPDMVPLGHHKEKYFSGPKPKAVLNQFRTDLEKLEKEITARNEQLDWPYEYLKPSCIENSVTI
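Purified human 12hLO (150 nM final) in 25 mM Hepes, 0.01% Triton X-100, pH 7.0 was preincubated 15 min at room temperature with compound. Then 40 uM arachidonic acid was added, 30 min. Hydroperoxide was read by Fe-XO absorbance ratio 573/405 nm.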
DT40 TDP1 CPT = growth inhibition of DT40 Tdp1-/-;hTDP1 cells with camptothecin (screen for TDP1 inhibitors) | 420,000 tested, 12% active | Potency, µM (doses to about 46.2 µM), hits mostly inhibitors | AID 686979 | chicken DT40 Tdp1-/-;hTDP1 cells + 20 nM CPT, ATP luminescence, 48 h; further: nearly all actives have a fitted effect of over 55% in size
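Chicken DT40 Tdp1-/- cells complemented with human TDP1, 400 cells/well, exposed to compounds plus 20 nM camptothecin for at least 48 h at 37 C; viability read as ATP content by CellTiter-Glo luminescence.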
DT40 TDP1 no CPT = qHTS for Inhibitors of human tyrosyl-DNA phosphodiesterase 1 (TDP1): qHTS in cells in absence of CPT | 420,000 tested, 15% active | DT40 Tdp1-/- hTDP1 cells, no CPT, ATP luminescence, 48 h | Potency, µM (top dose mostly 46.2 µM), hits mostly inhibitors; further: nearly all actives have a fitted effect of over 55% in size
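Stably hTDP1-transfected Tdp1-null chicken DT40 cells were treated with library compounds minus camptothecin and grown for at least 48 hr at 37 °C, after which cellular ATP was quantified by luminescence.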
HT1080-NT tox = kills 2HG-producing HT-1080-NT fibrosarcoma cells. 360,000 tested, 1.6% active. AID 686970. Potency, µM (doses to about 46.1 µM), usual class: cytotoxic. HT-1080-NT fibrosarcoma viability, CellTiter-Glo ATP luminescence, 48 h;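 further: NT is the 2HG producing partner of a matched IDH1 knockdown line; nearly all actives have a fitted effect of over 55% in size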
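Viability of the 2HG-overproducing fibrosarcoma line after 48 hours of compound exposure at 37 degrees C was determined by luminescence with CellTiter-Glo, and concentration-effect curves were then fitted and categorized.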
IL-1B inflam inh = inflammasome signaling inhibition, IL-1 beta readout | activity change, % at 57.5 µM | 360,000 tested, 4.7% active | THP-1 LPS/ATP IL-1B secretion, AlphaLISA, 16 h; active compounds read low; in the data active means activity change below about -50%; inconclusive means mostly about -30% to -49%
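THP-1 cells pretreated 1 hr with compounds (up to 57.5 uM final), then stimulated with LPS (250 ng/mL final) plus ATP (1.25 mM final); secreted IL-1B measured by AlphaLISA after 16 hr, decreased signal indicating inhibition.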
Large screens that a line does not name were inactive. Unless noted, the call rests on the fitted dose curve; in most records, active means well fitted curve in the direction sought with a large enough effect; inconclusive means small, poorly fitted or top-dose-only effect, or another doubt; inactive means no such curve, though single readings can be large; an effect the other way counts as inactive or inconclusive.

CCN(CC(=O)Nc1cccc(OC)c1)CC(=O)Nc1ccc(Br)c(C)c1	HT1080 IDH1KD tx inconclusive, DT40 TDP1 CPT inconclusive, HT1080-NT tox inconclusive, IL-1B inflam inh -68.4
O=C(Nc1ccc(Cl)cc1)C1=Cc2ccccc2OC1	HT1080 IDH1KD tx inconclusive, DT40 TDP1 CPT inconclusive, DT40 TDP1 no CPT 23µM
CCCC12CC3CC(CC(N)(C3)C1)C2	none (no result: HT1080 IDH1KD tx, DT40 TDP1 CPT, DT40 TDP1 no CPT, HT1080-NT tox, IL-1B inflam inh)
CCOC(=O)c1c(-c2ccc(OC)cc2)csc1/N=C/N(C)C	DT40 TDP1 no CPT 26µM
COc1ccc(C2=NS(=O)(=O)N(C)C(C(=O)N3CCN(c4ccc(F)cc4)CC3)=C2)cc1	none (no result: HT1080 IDH1KD tx, DT40 TDP1 CPT, DT40 TDP1 no CPT, HT1080-NT tox, IL-1B inflam inh)
CCCS(=O)(=O)NC(=O)C1(C)CCN(C(=O)CSc2ccccc2)C1 (stereo unspecified)	none
Cc1c(Cl)cccc1-c1ccc(CNc2ccc3[nH]c(=O)[nH]c3c2)o1	ALOX12 inh inconclusive, DT40 TDP1 CPT 3.3µM, DT40 TDP1 no CPT inconclusive (no result: HT1080 IDH1KD tx, HT1080-NT tox, IL-1B inflam inh)
Cc1onc(-c2ccccc2)c1C(=O)N1CCN(CCc2ccccc2)CC1	DT40 TDP1 no CPT inconclusive
COc1ccc(-c2noc(CCC(=O)NC3CCCC3)n2)cc1	DT40 TDP1 no CPT inconclusive
CCc1nc2ccc(C(=O)NCCOc3ccc(OC)cc3)cn2c1N(C)Cc1cccs1	HT1080 IDH1KD tx inconclusive, DT40 TDP1 CPT inconclusive, DT40 TDP1 no CPT inconclusive, HT1080-NT tox inconclusive, IL-1B inflam inh -52
CCc1cccc(NC(=O)c2ccc3c(Cl)c4c(nc3c2)CCCC4)c1	none (no result: HT1080 IDH1KD tx, DT40 TDP1 CPT, DT40 TDP1 no CPT, HT1080-NT tox, IL-1B inflam inh)
COc1cccc(O)c1CN1CCC(C(=O)Nc2ccc(Oc3cccnc3)cc2)CC1	DT40 TDP1 CPT 21µM, DT40 TDP1 no CPT 13µM
COc1c2c(cc3oc(=O)c4c5ccc(O)cc5oc4c13)OC(C)(C)CC2	DT40 TDP1 CPT 16.4µM, DT40 TDP1 no CPT 16.4µM
CN(C)c1cccc(-c2cc(Nc3ccc(C(C)(C)C)cc3)ncn2)c1	DT40 TDP1 CPT 20.6µM, DT40 TDP1 no CPT inconclusive
CCCCC(CC)CNC(=O)c1[nH]c(C)c(C(C)=O)c1C (stereo unspecified)	DT40 TDP1 CPT inconclusive, DT40 TDP1 no CPT 23.1µM
COCc1cc(=O)[nH]c(SCCS(=O)(=O)c2ccc(C)cc2)n1	none
CCOC(=O)c1ccc(NC(=O)CCc2c(C)nc3c(c(C)nn3C(C)(C)C)c2C)cc1	DT40 TDP1 CPT 16µM, DT40 TDP1 no CPT 18µM (no result: HT1080 IDH1KD tx, HT1080-NT tox, IL-1B inflam inh)
CC(NC(=O)C12CC3CC(C1)CC(n1cncn1)(C3)C2)C12CC3CC(CC(C3)C1)C2 (stereo unspecified)	DT40 TDP1 CPT 10.3µM, DT40 TDP1 no CPT 8.2µM
CN1CCN(Cc2nc(C3(O)CCN(C(=O)C4CCCCC4)CC3)cs2)CC1	none (no result: HT1080 IDH1KD tx, DT40 TDP1 CPT, DT40 TDP1 no CPT, HT1080-NT tox, IL-1B inflam inh)
COc1cc([C@@H]2c3cc4c(cc3[C@@H](O[C@@H]3O[C@H]5CO[C@@H](C)O[C@@H]5[C@@H](O)[C@H]3O)[C@@H]3COC(=O)[C@@H]23)OCO4)cc(OC)c1O	DT40 TDP1 CPT inconclusive, DT40 TDP1 no CPT 0.13µM (no result: HT1080 IDH1KD tx, HT1080-NT tox, IL-1B inflam inh)
COC(=O)CN1C(=O)C(O)(CC(=O)c2cccc(Br)c2)c2ccccc21 (stereo unspecified)	DT40 TDP1 CPT 29µM, DT40 TDP1 no CPT inconclusive
CCOC(=O)C1(CCOc2ccccc2)CCN(Cc2cccc3c2OCO3)CC1	HT1080 IDH1KD tx inconclusive, DT40 TDP1 CPT 23µM, DT40 TDP1 no CPT 15µM, HT1080-NT tox 21µM, IL-1B inflam inh -84
Cc1cc2ccccn2c1C(C[N+](=O)[O-])c1ccc(N(C)C)cc1 (stereo unspecified)	DT40 TDP1 CPT 16µM, DT40 TDP1 no CPT inconclusive
CCN1C(=O)[C@@H]2[C@@H](c3ccc(-c4cccc(Cl)c4)c(OC)c3)N3CCCC[C@@]3(C(=O)OC)[C@@H]2C1=O	DT40 TDP1 CPT inconclusive, DT40 TDP1 no CPT 16µM
COc1ccccc1N1CCN(c2ncccc2CNC(=O)c2ccoc2)CC1	none (no result: HT1080 IDH1KD tx, DT40 TDP1 CPT, DT40 TDP1 no CPT, HT1080-NT tox, IL-1B inflam inh)
O=C(Nc1cccc(NC(=O)C2CC2)c1)C1CCCCC1	none (no result: HT1080 IDH1KD tx, DT40 TDP1 CPT, DT40 TDP1 no CPT, HT1080-NT tox, IL-1B inflam inh)
CCOC(=O)c1c(-c2ccccc2)csc1NC(=O)CCN1CCOCC1	ALOX12 inh inconclusive, DT40 TDP1 CPT inconclusive, DT40 TDP1 no CPT 23µM
O=C(OCC(=O)c1c[nH]c2ccccc12)c1ccc(Cl)c([N+](=O)[O-])c1	none (no result: HT1080 IDH1KD tx, DT40 TDP1 CPT, DT40 TDP1 no CPT, HT1080-NT tox, IL-1B inflam inh)
